PG9 binder = binders of HIV-1 gp120 antibody PG9, primary screen, biochemical, TR-FRET; 360,000 tested, 0.43% active; inhibition, % at 6.7 µM; AID 624416, 2012; HIV-1 gp120 / PG9 antibody interaction; TR-FRET gp120-PG9 antibody binding; in the data active = inhibition above about 8.5%
rCAG RNA binder = binders of r(CAG) RNA repeats, primary screen, biochemical, fluorescence; r(CAG) RNA repeat, TO-PRO-1 dye displacement fluorescence; inhibition, % at 3 µM; AID 651821, 2012; 370,000 tested, 1.3% active;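 active = inhibition above the plate cutoff, the mean of all test compounds on that plate plus 3 SD, cut at about 35% in these data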;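 note: 0% = DMSO alone and 100% = 100 µM mitoxantrone as full dye displacement; higher means more dye released from RNA so lower well fluorescence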
sPLA2-III inh = human group III sPLA2 inhibitors, primary screen, biochemical, QFRET, BODIPY PC-A2 liposome substrate. inhibition, % at 12.2 µM. Group 3 secretory phospholipase A2 (Homo sapiens), Q9NZ20. 370,000 tested, 0.56% active. AID 743126, 2013. QFRET BODIPY PC-A2 liposome hydrolysis, fluorescence;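 active = inhibition above mean plus 3 SD of compounds lying within the high and low control bounds, cut at about 19% in these data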;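 note: 0% = median of test compound wells and 100% = no enzyme DMSO wells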
Target sequence (Q9NZ20 whole entry, looked up): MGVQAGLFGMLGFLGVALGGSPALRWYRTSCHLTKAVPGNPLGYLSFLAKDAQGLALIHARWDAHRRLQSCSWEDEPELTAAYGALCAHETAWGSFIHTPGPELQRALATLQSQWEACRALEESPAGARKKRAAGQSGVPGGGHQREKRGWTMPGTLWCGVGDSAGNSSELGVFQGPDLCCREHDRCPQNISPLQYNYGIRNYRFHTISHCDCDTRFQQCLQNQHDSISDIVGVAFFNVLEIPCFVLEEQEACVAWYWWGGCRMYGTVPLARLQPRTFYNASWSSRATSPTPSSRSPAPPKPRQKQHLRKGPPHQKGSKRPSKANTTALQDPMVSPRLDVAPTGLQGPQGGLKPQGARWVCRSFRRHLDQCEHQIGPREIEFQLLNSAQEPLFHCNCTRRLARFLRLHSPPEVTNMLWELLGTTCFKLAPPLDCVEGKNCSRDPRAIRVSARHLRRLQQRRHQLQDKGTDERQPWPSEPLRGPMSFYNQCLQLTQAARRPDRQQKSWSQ
bovine MsrA act = bovine MsrA enzyme activators, primary screen, biochemical, absorbance, HTS; Methionine sulfoxide reductase A (Bos taurus); purified bovine MsrA, absorbance read-out; activation, % at 10.6 µM; AID 602163, 2012; 360,000 tested, 0.3% active; in the data active = activation above about 7.5%;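 note: 0% = vehicle and 100% = reference activator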
MsrA inhibitor = bovine MsrA enzyme inhibitors, primary screen, biochemical, absorbance, HTS | Methionine sulfoxide reductase A (Bos taurus) | purified bovine MsrA, absorbance read-out | inhibition, % at 15.5 µM | 360,000 tested, 0.75% active; in the data active = inhibition above about 4.5%;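 note: 0% = vehicle wells with enzyme and 100% = reference inhibitor wells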
rCAG bind conf = small molecules binding CAG repeat RNA – biochemical, fluorescence, confirmation; shares compounds with rCAG RNA binder; r(CAG) RNA repeat, TO-PRO-1 dye displacement fluorescence; inhibition, % at 3 µM; 4,300 tested, 70% active; AID 652065, 2013;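 active = inhibition above a per-plate cutoff, the mean inhibition of sample wells plus 3 SD, cut at about 35% in these data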;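 note: loss of TO-PRO-1 fluorescence as compound displaces dye from 1x1 AA loop RNA; 0% = DMSO only wells and 100% = 100 µM mitoxantrone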
dCAG dye counter = displacement of TO-PRO-1 from CAG DNA duplex, counter-screen for rCAG RNA repeat binder project, biochemical, fluorescence, TO-PRO-1 dye, d(CAG) DNA oligo. shares compounds with rCAG RNA binder. d(CAG) DNA oligo TO-PRO-1 dye displacement. inhibition, % at 3 µM. 4,300 tested, 94% active;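 active = inhibition above its plate's cutoff, the mean test-well inhibition plus 3 SD, cut at about 4.8% in these data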;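 note: 0% = DNA dye mix with DMSO and 100% = 100 µM mitoxantrone; hits displace the dye from DNA and so lower well fluorescence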
Numbers without * were called inactive. In the library only some 3.2% were active in any assay of this set; here they are far more common.

N#C/C(=N\Nc1ccc(Cl)cc1)C(N)=S was read as PG9 binder -3, rCAG RNA binder 3, sPLA2-III inh 1, bovine MsrA act -7 and MsrA inhibitor 0.
`CC(=O)Nc1ccc(S(=O)(=O)Nc2nc3ccccc3nc2Nc2ccc(S(N)(=O)=O)cc2)cc1` gave PG9 binder 1, rCAG RNA binder 52*, sPLA2-III inh -37, bovine MsrA act -2, MsrA inhibitor 3, rCAG bind conf 35* and dCAG dye counter 8.3*.
For CCCC(C(=O)O)N1C(=O)/C(=C2\C(=O)N(C)c3ccccc32)SC1=S (stereo not given) the results were PG9 binder -3, rCAG RNA binder 56*, sPLA2-III inh 12, bovine MsrA act -3, MsrA inhibitor 2, rCAG bind conf 63* and dCAG dye counter 26*.
For COc1ccc(/C=C2/C(=O)N(c3nc4ccccc4s3)N=C2CSc2ccc(Cl)cc2)cc1 the results were PG9 binder -6, rCAG RNA binder 71*, sPLA2-III inh 6, bovine MsrA act -14, MsrA inhibitor 0, rCAG bind conf 72* and dCAG dye counter 51*.
`Cc1sc2nc(SCC(=O)c3ccc(O)c(O)c3)n(C)c(=O)c2c1C` gave rCAG RNA binder 49*, sPLA2-III inh 7, rCAG bind conf 50* and dCAG dye counter 25*.
Cc1nc(SCC(N)=O)[nH]c(=O)c1C was read as sPLA2-III inh -1.
Screening Cc1ccc(NC(=O)CSc2ncc(S(=O)(=O)c3ccccc3)c(=O)[nH]2)cc1C returned PG9 binder 1, rCAG RNA binder 49*, sPLA2-III inh -38, bovine MsrA act -4, MsrA inhibitor -1, rCAG bind conf 43* and dCAG dye counter 11*.
For Cc1ccc(-c2n[nH]c3c2C(c2ccccc2)N(c2ccc(C(=O)O)cc2)C3=O)cc1 (stereo not given) the results were PG9 binder 0, rCAG RNA binder 45*, sPLA2-III inh -29, bovine MsrA act -5, MsrA inhibitor 0, rCAG bind conf 26 and dCAG dye counter 6.2*.
Screening CCOC(=O)N1CCN(C(=O)C[C@H]2C(=O)N(CCCOC)C3=CCCC[C@@]32C(=O)OCC)CC1 returned rCAG RNA binder 2 and sPLA2-III inh 7.
Screening CC1(C)Cc2nc3sc4c(=O)n(CC(N)=O)cnc4c3cc2CO1 returned PG9 binder -1, rCAG RNA binder 2, sPLA2-III inh 8, bovine MsrA act -5 and MsrA inhibitor 0.
For COc1cc(NC(=O)Nc2nc(C(N)CCc3ccccc3)cs2)cc(OC)c1OC (stereo not given) the results were PG9 binder 1, rCAG RNA binder 35*, sPLA2-III inh -7, bovine MsrA act -2, MsrA inhibitor -2, rCAG bind conf 30 and dCAG dye counter 2.
For C=CCC[C@@H](CCCCC)OC(=O)/C=C/[C@@H](O)[C@H](O)C[C@@H](O)CC=C the results were PG9 binder 0, rCAG RNA binder -3, sPLA2-III inh -6, bovine MsrA act -5 and MsrA inhibitor 1.
Cc1ccc(S(=O)(=O)N2[C@@H](c3ccccc3)C(C(=O)O)=CC[C@H]2c2cccs2)cc1 was read as PG9 binder 1, rCAG RNA binder 42*, sPLA2-III inh -4, bovine MsrA act -2, MsrA inhibitor -1, rCAG bind conf 43* and dCAG dye counter 9.4*.
For CCc1cc(C(=O)N=Nc2c(O)[nH]c3ccc([N+](=O)[O-])cc23)c2ccccc2n1 the results were PG9 binder -2, rCAG RNA binder 42*, sPLA2-III inh -11, bovine MsrA act -9, MsrA inhibitor 0, rCAG bind conf 35* and dCAG dye counter 22*.
S=C(Nc1ccccc1)OC1CCC12CCC(c1ccccc1)CC2 (stereo not given) was read as rCAG RNA binder 5 and sPLA2-III inh 3.
